{"source": "PubChem BioAssay AID651947", "about": "(Broad Institute, 2012)", "note": "Entries with a potency or affinity are not part of this list. Results filed as inconclusive are left out. The source made the active and inactive calls.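 How the source made its calls: active means luminescence drop in HepG2 cells whose fitted half-effect dose is at most twice the top valid dose; inconclusive means flat curve with 30 to 70% signal loss, or unreliable fit; inactive means the rest.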", "data": [{"assay": "cytotoxicity in HepG2 cells, dose response, cytotoxicity control, cell-based, plate reader, dry powder (AID 651947)", "settings": "HepG2 viability, ATP luminescence (CellTiter-Glo), 48 h, stronger effect = lower value; at 26 µM unless noted", "values": [{"molecule": "Fc1ccc(-c2nnc(SCc3ccccc3)o2)cc1", "max activity": "14.5% (inactive)"}, {"molecule": "O=S(=O)(Cc1ccccc1)c1nnc(-c2ccccc2)o1", "max activity": "-24.8% (inactive)"}, {"molecule": "COc1cccc(-c2nnc(SCc3ccccc3)o2)c1", "max activity": "22.1% [at 12 µM] (inactive)"}, {"molecule": "Fc1ccc(Cn2cc(CSc3nnc(C4CCC4)o3)nn2)cc1", "max activity": "-41.8% [at 0.38 µM] (inactive)"}, {"molecule": "Clc1cccc(CSc2nnc(-c3ccccc3)o2)c1", "max activity": "-32.2% [at 0.195 µM] (inactive)"}, {"molecule": "COc1ccccc1CSc1nnc(-c2ccccc2)o1", "max activity": "-56.1% [at 6 µM] (inactive)"}, {"molecule": "CCSc1nnc(-c2ccccc2)o1", "max activity": "23.2% [at 12 µM] (inactive)"}, {"molecule": "CSc1nnc(-c2ccccc2)o1", "max activity": "-44.9% [at 60 µM] (inactive)"}, {"molecule": "O=C(Cc1ccccc1)c1nnc(-c2ccccc2)o1", "max activity": "-24.7% [at 0.8 µM] (inactive)"}, {"molecule": "Cc1ccc(-c2nnc(SCc3ccccn3)o2)cc1", "max activity": "-42.6% [at 0.38 µM] (inactive)"}, {"molecule": "COc1cccc(CSc2nnc(-c3ccccc3)o2)c1", "max activity": "25.7% (inactive)"}, {"molecule": "O=C(Cc1ccccc1)C(C(=O)c1nnc(-c2ccccc2)o1)c1ccccc1", "note": "(stereo not given)", "max activity": "-29.7% (inactive)"}, {"molecule": "CS(=O)(=O)c1ccccc1-c1nnc(SCc2ccccc2)o1", "max activity": "22.6% [at 3 µM] (inactive)"}, {"molecule": "FC(F)(F)c1ccc(-c2nnc(SCc3ccccc3)o2)cc1", "max activity": "17.4% [at 3 µM] (inactive)"}, {"molecule": "COc1cccc(-c2nnc(SCc3ccccn3)o2)c1", "max activity": "26.5% [at 1.6 µM] (inactive)"}, {"molecule": "N#Cc1ccc(CSc2nnc(-c3ccccc3)o2)cc1", "max activity": "-47.6% [at 3 µM] (inactive)"}, {"molecule": "c1ccc(-c2ccc(CSc3nnc(-c4ccccc4)o3)cc2)cc1", "max activity": "-30.5% [at 0.38 µM] (inactive)"}, {"molecule": "c1ccc(CSc2nnc(-c3cccnc3)o2)nc1", "max activity": "-43.9% (inactive)"}, {"molecule": "c1ccc(CSc2nnc(-c3ccncc3)o2)nc1", "max activity": "-29.6% [at 6 µM] (inactive)"}, {"molecule": "N#Cc1ccc(-c2nnc(SCc3ccccc3)o2)cc1", "max activity": "15.9% [at 1.6 µM] (inactive)"}]}]}
